# Source: PubChem BioAssay (National Center for Advancing Translational Sciences (NCATS))
# TRHR ag: agonists of human TRH receptor | P34981 | TRHR cells, calcium flux fluo-8, FDSS agonist mode | activation, % at 2 µM | 360,000 tested, 0.18% active | AID 493084
#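 TRHR-expressing cells, plated overnight in medium with 10% serum, were loaded with fluo-8 calcium dye at room temperature. After a 10 s baseline, library compound was pin-added and calcium release was recorded kinetically (ex 480/em 530) as agonist response.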
# D1 potentiator: potentiators of human D1 dopamine receptor; HEK293 TREx D1 cells, calcium flux, dopamine EC20 potentiation; 360,000 tested, 0.036% active; potentiation, % at 10 µM; in the data active = potentiation above about 30%
# Target sequence (P21728 whole entry, looked up): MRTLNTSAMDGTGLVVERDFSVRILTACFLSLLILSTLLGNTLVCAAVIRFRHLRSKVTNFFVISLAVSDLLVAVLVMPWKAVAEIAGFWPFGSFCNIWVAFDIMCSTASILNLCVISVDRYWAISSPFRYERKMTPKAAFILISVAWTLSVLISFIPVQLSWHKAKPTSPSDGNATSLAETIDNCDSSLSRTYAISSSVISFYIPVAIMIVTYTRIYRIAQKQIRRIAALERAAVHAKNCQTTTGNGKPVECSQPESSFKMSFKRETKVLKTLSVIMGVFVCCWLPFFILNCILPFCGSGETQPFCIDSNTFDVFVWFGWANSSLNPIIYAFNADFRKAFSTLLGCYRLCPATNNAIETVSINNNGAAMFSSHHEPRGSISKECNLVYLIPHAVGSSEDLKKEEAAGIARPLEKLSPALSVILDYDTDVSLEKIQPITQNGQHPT
# TRHR PAM: TRH receptor (human) allosteric enhancement. TRHR cells, fluo-8 calcium fluorescence, EC20 TRH enhancement. 360,000 tested, 0.66% active. enhancement, % at 2 µM; in the data active = enhancement above about 30%
#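 TRHR-expressing cells loaded with fluo-8 calcium dye were read kinetically (ex 480/em 530) during compound addition, then stimulated with an EC20 of TRH (10 nM final). Enhancement of the Gq-mediated intracellular calcium response was scored.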
# D1 antag: blocks dopamine activation of the human D1 receptor; P21728; HEK293 TREx D1 cells, calcium flux, dopamine EC80; stronger effect = lower value; activity change, negative = inhibition, % at 10 µM; 360,000 tested, 3.2% active; AID 504652; in the data active = activity change below about -30%
#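 HEK293 T-REx cells expressing inducible, force-coupled D1 receptor; no-wash Ca dye, 30–90 min RT. Cmpd → 180 s read at 1 Hz → EC80 DA → 180 s read.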
# D1 agonist: human D1 receptor agonism | P21728 | HEK293 T-REx D1 cells, calcium flux, agonist mode | activation, % at 2 µM | 360,000 tested, 1% active | AID 504660
#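 Inducible HEK293 T-REx D1 cells, force-coupled to calcium signalling, were plated at 4000 cells/well with tetracycline and held overnight at 30 C. After no-wash calcium dye loading, compound-evoked calcium rise over 180 s flagged agonists.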
# A number is an active result; i = inactive; nt = no result given. Shown are actives, neighbours in structure and some others; about 4.7% of the full set was active somewhere. Cut-off read from the data, not from the text of the source, unless noted: active = activation above about 30%; inactive = the rest.
SMILES,TRHR ag,D1 potentiator,TRHR PAM,D1 antag,D1 agonist
Cc1ccccc1OCCC(=O)OCC(=O)NCCNC(=O)COC(=O)CCOc1ccccc1C,i,i,i,-43,i
CC(=O)c1cccc(NC(=S)NC(=O)c2ccc(C)cc2Cl)c1,i,i,i,i,i
CC(=O)c1ccc(NC(=O)N2CCN(c3cccc(Cl)c3)CC2)cc1,i,i,i,-51,i
O=C(CSCn1nnc2c(=O)[nH]c(Cc3ccc(F)cc3)nc21)Nc1cccc(C(F)(F)F)c1,i,i,i,i,i
Cc1ccc(OCCn2c(COc3ccc(Cl)cc3)nc3ccccc32)cc1,i,i,i,i,47
Cc1cccc(N2CCn3c2nc2c3c(=O)n(C/C=C/c3ccccc3)c(=O)n2C)c1,i,i,i,i,i
COc1ccc(C(=O)Nc2nnc(S(=O)(=O)N3CCCc4ccccc43)s2)cc1,i,i,i,i,i
O=S(=O)(c1ccc(Cl)cc1)c1nc(-c2ccco2)oc1SCc1ccc(F)cc1,i,i,i,i,i
CCOc1ccc(NC(=O)C(NS(=O)(=O)c2ccc3c(c2)CCN3C(C)=O)C(C)C)cc1 (stereo unspecified),i,i,i,i,i
COC(=O)C1=C(C)N(Cc2ccccc2)C(=NCc2ccc(OC)cc2)N[C@H]1c1ccc(Br)cc1,i,i,i,i,i
CCOC(=O)c1ccc(N2C(=O)c3n[nH]c(C)c3C2c2ccc(OC)c(OC)c2)cc1 (stereo unspecified),i,i,i,-37,i
CN1CCN(C2=CC3=CC(=C(C#N)C#N)CCC3CC2)CC1 (stereo unspecified),315,37,i,i,723
CC(C)CC(OC(=O)CNC(=O)c1ccccc1)C(=O)Nc1cc(C(F)(F)F)ccc1Cl (stereo unspecified),i,i,i,i,i
CCOC(=O)Cn1c(=O)n(CC2CCCO2)c2nc(-c3ccccc3OC)nc(C(N)=O)c21 (stereo unspecified),i,i,i,i,i
CCC(=O)NC(=S)Nc1ccc(NC(=O)c2ccccc2[N+](=O)[O-])cc1,i,i,i,i,i
NC(=O)C1CCN(C(=O)c2ccccc2NC(=O)c2nsc3ccccc23)CC1,i,i,i,i,i
Cc1cc2c(c(=O)n1Cc1ccc3c(c1)OCO3)C(c1cccnc1)C(C#N)=C(N)O2 (stereo unspecified),i,i,i,-90.2,i
Cc1noc(C)c1S(=O)(=O)N(CC(=O)NCc1ccc(F)cc1)c1ccc(C(C)C)cc1,i,i,i,-35,i
CCOC(=O)Cc1c(C)nc2cc(-c3ccc(C(C)(C)C)cc3)nn2c1C,i,i,i,-39,i
Cn1cc(SCC(=O)Nc2ccc3c(c2)OCCO3)c2ccccc21,i,i,i,-39,i
COc1ccc(NC(=O)c2cnc(Nc3ccc(C)c(Cl)c3)c3ccccc23)c(OC)c1,i,i,i,i,i
CCOC(=O)c1c(NC(=O)COC(=O)C2CCC2)sc(C(=O)N(C)C)c1C,i,i,i,-46,i
COc1ccccc1NC(=O)NCc1cccn1Cc1ccccc1,i,i,i,i,i
Cc1ccccc1C(=O)Nc1c(C)nc2ccccn2c1=O,i,i,i,i,i
CCC(C)NC(=O)c1ccc(NS(=O)(=O)c2ccc3[nH]c(=O)[nH]c3c2)cc1 (stereo unspecified),i,i,i,-33,i
SMILES,TRHR ag,D1 potentiator,TRHR PAM,D1 antag,D1 agonist
CCCNC(=O)c1ccc(N2CCC3(CC2)CC(c2cccc(Br)c2)=NO3)c([N+](=O)[O-])c1,i,i,i,-44,i
CCCCOc1ccc(CSC(=N)N)cc1Cl,i,i,i,i,65
CNc1nc(-c2ccc3c(c2)CCN3C(=O)c2ccc(F)cc2)cs1,i,i,i,-38,i
O=c1oc2ccccc2c2c1C(c1ccc(Cl)cc1)Nc1ccc3ccccc3c1-2 (stereo unspecified),i,i,i,-64,i
CSCCC(/C(O)=C(\C#N)c1nc2ccccc2[nH]1)N1C(=O)c2ccccc2C1=O (stereo unspecified),i,i,i,-31,i
CCn1c(SCc2ccccc2F)nc(=O)c2c(C(=O)OC)cc(C3CC3)nc21,i,i,i,i,i
COc1ccc(-c2[nH]ncc2C(=O)NCc2ccccc2C)cc1,i,i,i,i,i
Cc1cccc(N2CCN(C(=O)Cn3c(C)c4cnn(-c5ccccc5)c(=O)c4c3C)CC2)c1C,i,i,i,i,i
N#Cc1c2ccc(O)cc2n2ccccc12,i,i,i,i,57.6
CCc1cccc(NC(=O)c2cn3c4c(ccc(Cl)c4c2=O)OC(C)C3)c1 (stereo unspecified),i,i,i,i,i
Cc1ccc(-c2nc(N)sc2CC(=O)OCC(=O)NCC2CCCO2)cc1 (stereo unspecified),i,i,i,-42,i
C=CCN(C)CC/C=C1\c2ccccc2CSc2ccccc21,i,i,i,i,i
Cc1nc(N)c(Cc2ccccc2F)c(N)n1,i,i,i,-35,i
CCc1nnc(SCc2ccc(OC)cc2)c2cc3sc(C)cc3n12,i,i,i,i,i
Cc1cc2c(s1)c1cnn(Cc3c(F)cccc3C(F)(F)F)c(=O)c1n2C,i,i,i,i,i
Cn1cc(/C=C(\C#N)C(=O)Nc2ncc(Cc3cccc(Cl)c3)s2)c2ccccc21,i,i,i,i,i
CCOc1ccc(-c2cc(C(=O)NCc3ccc(OCC)c(OC)c3)[nH]n2)cc1,i,i,i,i,i
COC(=O)C1=C(C)N(Cc2ccccc2)C(=O)N[C@H]1c1ccccc1,i,i,i,i,100
Cc1ccc(CCNC(=O)C2CC(c3cccc(F)c3)=NO2)cc1 (stereo unspecified),i,i,i,-62,i
Cc1nn(C)c(C)c1CCNC(=O)Nc1cccc(Cl)c1C,i,i,i,i,i
COc1ccc(OC)c(CNC(=O)CCCn2nc(C)c3c(C)n(-c4ccc(C)cc4)nc3c2=O)c1,i,i,i,i,i
Oc1ccc(COc2cccc3ccccc23)c2cccnc12,i,i,i,i,i
CC(OC(=O)c1cccc(-n2cnnn2)c1)C(=O)Nc1cccc(Cl)c1 (stereo unspecified),i,i,i,-36,i
O=C(Cn1cc(CN(Cc2ccccc2)Cc2ccccc2)nn1)Nc1cc(C(F)(F)F)ccc1Cl,i,i,i,i,i
CN1CCN(C(=O)CCCN2C(=O)/C(=C/c3ccccc3)SC2=S)CC1,i,i,i,i,i
CC1(c2ccc(OC(F)F)cc2)NC(=O)N(CC(=O)Nc2ccc(F)cc2)C1=O (stereo unspecified),i,i,i,i,i
CCOC(=O)C1CCCN(S(=O)(=O)c2ccc3[nH]c(=O)ccc3c2)C1 (stereo unspecified),i,i,i,i,i
CCN(CC)CCNC(=O)c1ccc(NC(=O)Cc2cccc3ccccc23)cc1,i,i,i,i,i
CCOC(=O)N1CCC(NC(=O)c2cc(COc3ccccc3SC)on2)CC1,i,i,i,-33,i
CCOc1ccc(/C=C(\C#N)C(=O)c2c(C)[nH]c3ccccc23)cc1OC,i,i,36,i,i
